Assay outcomes: PubChem BioAssay, several laboratories
Most compounds without a hit are left out; they make up all but 3.6% or so of the library.
HSP90 inh = inhibitors of HSP90 luciferase refolding in rabbit reticulocyte lysate | luciferase refolding luminescence, 3 h | inhibition, % at 5.6 µM | AID 1789 | actives 0.91% (n = 290,000);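 active = inhibition above the screen-wide mean plus 3 SD, computed separately per campaign, cut at about 16% in these data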;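 also: 0% = DMSO wells and 100% = 60 µM geldanamycin wells; inhibitors lower the luminescence because luciferase stays unfolded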
Peg3 prom inh-1 = inhibitors of Peg3 promoter; HeLa PEG-Prom luciferase reporter, luminescence, overnight; inhibition, % at 20 µM; actives 1.7% (n = 360,000); AID 588405;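 active = inhibition of at least 50% at 20 µM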
KKLEB cytotox = reduces viability of KKLEB cystic fibrosis airway cells | KKLEB CF airway cells viability, ATPlite luminescence, overnight; active compounds read low; cells stimulated with P. aeruginosa culture filtrate | activity change (cytotoxicity), % at 5 µM | actives 0.36% (n = 360,000);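 active = corrected activity change at or below -50% at 5 µM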
LGR2 inh = blocks bursicon-induced cAMP signaling via Drosophila LGR2. HEK293 LGR2, CRE-luciferase, bursicon-stimulated, 4 h. inhibition, % at 9.99 µM. actives 0.35% (n = 380,000);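 active = drop in luminescence signal, shown as inhibition above about 50% in the replicate tests, limit read from the data, passing the limit was not always enough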;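 also: agonist challenge used bursicon conditioned medium at about half maximal strength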
CF NFkB block = inhibitors of cystic fibrosis induced NF-kB. KKLEB NF-kB-GFP reporter, PAF-induced, GFP fluorescence overnight. inhibition, % at 5 µM. actives 0.86% (n = 360,000). AID 588850;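 active = at least 50% inhibition at 5 µM, scaled per plate between neutral and stimulator controls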;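 also: PAF is a Pseudomonas aeruginosa culture filtrate used as stimulus; plate controls were PAF-stimulated DMSO wells for no effect and unstimulated DMSO wells for full effect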
Mdm2-MdmX inh = disrupts the human Mdm2-MdmX interaction | actives 3% (n = 330,000) | SaOS-2 split-luciferase Mdm2/MdmX complementation, luminescence | O15151+Q00987 | inhibition, % at 8 µM;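 active = inhibition of at least 50% at 8 µM in the primary screen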
Peg3 prom inh-2 = confirmation of Peg3 promoter inhibitors; shares compounds with Peg3 prom inh-1; HeLa PEG-Prom luciferase reporter, luminescence, overnight; inhibition, % at 20 µM; actives 84% (n = 1,300);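 active = at 20 µM dose, 40% or more inhibition averaged across four replicates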
Starred values were filed as active, the others as inactive; ? = inconclusive; nt = not tested or not shown.

SMILES	HSP90 inh	Peg3 prom inh-1	KKLEB cytotox	LGR2 inh	CF NFkB block	Mdm2-MdmX inh	Peg3 prom inh-2
C[C@@H]1CN([C@@H](C)CO)C(=O)c2cc(NS(=O)(=O)c3cccs3)ccc2O[C@H]1CN(C)Cc1ccc2c(c1)OCO2	nt	nt	nt	2.2	nt	nt	nt
CC=Cc1ccc2n(c1=O)C[C@@H]1[C@@H](CO)[C@H](C(=O)NCc3ccccc3)N(C)[C@H]21 (mixture of isomers)	nt	nt	nt	-13.4	nt	nt	nt
CC(=O)Nc1sc(C)c(C)c1C(=O)OCC(=O)Nc1cccc(C)c1	nt	89.5*	-26.8	-4.6	43.3	48.9	39.2
CO[C@@H]1CN(C)C(=O)c2cc(NC(=O)C3CC3)ccc2OC[C@H](C)N(CCC(F)(F)F)C[C@@H]1C	nt	nt	nt	-14.8	nt	nt	nt
CC(C)NC(=O)N(C)C[C@@H]1Oc2ncc(C#Cc3ccc(F)cc3)cc2C(=O)N([C@@H](C)CO)C[C@@H]1C	nt	nt	nt	23.4	nt	nt	nt
COc1ccccc1Nc1nc(-c2sc(NC(=O)c3ccco3)nc2C)cs1	12.1	70.5*	-2.7	0.0	32.1	12.5	58.0*
CC(=O)Nc1cccc(C(=O)N/N=C/c2ccccc2F)c1	2.9	-121.8	-5.1	3.8	-2.0	-1.9	nt
CCN1CCCC1CN(Cc1cc2ccc(C)cc2[nH]c1=O)C(=S)Nc1ccc(OC)cc1 (stereo unspecified)	-3.5	63.1*	-4.9	2.1	14.4	-8.2	79.6*
O=C(Nc1cccc(F)c1)N1C[C@@H]2[C@H](c3ccccc31)[C@@H](CO)N2C(=O)C1CCOCC1	nt	nt	nt	-2.8	nt	nt	nt
COC(CNC(=O)c1ccc2c3c(onc13)-c1ccccc1C2=O)OC	2.7	101.8*	-1.5	nt	-2.1	-84.4	99.3*
CNC[C@H]1Oc2c(NS(=O)(=O)c3cccs3)cccc2C(=O)N([C@@H](C)CO)C[C@@H]1C	nt	nt	nt	11.7	nt	nt	nt
CCCNC(=O)NS(=O)(=O)c1ccc(Cl)cc1	-1.8	-2.2	7.7	6.6	-5.9	12.0	nt
CNC(=O)CN(c1ccc(OC)cc1)S(=O)(=O)c1ccc(F)cc1	0.6	3.4	-4.8	nt	6.5	7.3	nt
CN(C)C(=O)c1cccc(-c2cnc3c(NC=O)cc(-c4cccc(C(F)(F)F)c4)cn23)c1	nt	56.6*	-14.8	16.3	-1.1	nt	61.2*
CCCN(C)C[C@@H]1Oc2cc(C#CCC3CCCC3)ccc2S(=O)(=O)N([C@H](C)CO)C[C@H]1C	nt	nt	nt	13.7	nt	nt	nt
CC(C)COc1ccc(C(=O)Nc2ccc(NC(=O)c3ccco3)cc2)cc1	-1.8	77.3*	6.1	nt	-10.4	9.8	38.2
CC(C)CC(=NNC(=O)c1ccncc1)c1cc(Cl)ccc1O	nt	63.6*	-8.0	14.2	33.5	nt	73.4*
COCC(=O)N(C)C[C@H]1Oc2ncc(-c3ccc(F)cc3)cc2C(=O)N([C@@H](C)CO)C[C@@H]1C	nt	nt	nt	-6.1	nt	nt	nt
CN1OC[C@@H]2CN[C@H](c3ccc(-c4cc5ccccc5o4)cc3)C[C@@H]21	nt	89.4*	-45.5	nt	-3.5	nt	90.2*
CCOC(=O)C1CCN(c2cc3c(cc2NC(=O)c2ccccc2OCC)n(C)c(=O)n3C)CC1	14.6	51.4*	-3.2	15.2	19.1	25.0	45.4*
N=c1c(S(=O)(=O)c2ccc(Cl)cc2)cc2c(=O)n3ccccc3nc2n1CCN1CCOCC1	4.9	24.5	-5.7	nt	-16.0	16.3	nt
CN(CC(=O)Nc1ccc(Cl)c(C(F)(F)F)c1)C(=O)c1cc(-c2ccncc2)nc2ccccc12	nt	77.1*	-21.8	11.9	-1.0	43.6	91.5*
C[C@H](CO)N1C[C@H](C)[C@@H](CN(C)C(=O)CCCN(C)C)OCCCC[C@H](C)Oc2ccc(NS(=O)(=O)c3ccc(F)cc3)cc2C1=O	nt	nt	nt	0.0	nt	nt	nt
CCOc1ccc2nc(Cl)c(C3CC(c4ccco4)=NN3S(=O)(=O)c3ccccc3)cc2c1 (stereo unspecified)	-4.5	-187.9	-2.5	-14.2	-1.2	-15.6	nt
c1ccc(-c2csc(Nc3ccccn3)n2)cc1	12.6	-275.0	11.9	-42.7	-17.8	-212.5	nt
SMILES	HSP90 inh	Peg3 prom inh-1	KKLEB cytotox	LGR2 inh	CF NFkB block	Mdm2-MdmX inh	Peg3 prom inh-2
Cc1ccc2nc(C)cc(Nc3ccc([N+](=O)[O-])cc3)c2c1	3.9	104.2*	-24.5	?	-72.4	nt	98.4*
Cc1ccc(C(=O)N/N=C/c2ccc([N+](=O)[O-])s2)cc1	3.7	82.2*	-4.9	nt	5.9	22.2	79.8*
O=C(O)C[C@H]1C[C@@H]2c3cc(NC(=O)c4ccc5c(c4)OCO5)ccc3O[C@@H]2[C@@H](CO)O1	nt	nt	nt	-14.3	nt	nt	nt
CCC(=O)N(C)C[C@@H]1[C@@H](c2ccc(-c3ccccc3F)cc2)[C@H](CO)N1C(C)=O	nt	nt	nt	8.1	nt	nt	nt
Cc1cc(C2=NNC(=NC3CC3)SC2)c(C)n1Cc1ccco1	0.2	86.0*	-11.5	nt	22.2	nt	89.6*
Cc1nc(C)c(C(=O)N/N=C/c2cc(Br)ccc2O)s1	-1.2	50.3*	4.0	11.1	3.7	49.7	61.2*
CCOC(=O)c1ccc2ncc(C(=O)OCC)c(NCCN(C)C)c2c1	-0.6	55.0*	-10.3	-1.1	-22.2	5.6	55.3*
Cc1ccc2sc(N(CCCN(C)C)C(=O)c3ccc(S(=O)(=O)N(C)C)cc3)nc2c1C	-1.2	9.7	-11.5	4.9	7.2	17.1	nt
COc1cccc(-c2cnc3c(NC=O)cc(-c4cccc(C(=O)N(C)C)c4)cn23)c1	nt	54.9*	-8.3	-15.0	-37.3	nt	54.4*
CC(C)NC(=O)NC(=O)COC(=O)c1c2c(nc3ccccc13)CCC2	0.4	92.3*	1.4	9.3	17.5	36.0	85.6*
COc1ccc(CCN2C(=O)C=CC2=O)cc1OC	nt	95.9*	-3.5	0.9	6.4	nt	97.6*
C=CCn1c(C)cc(C(=O)COC(=O)COc2ccccc2C#N)c1C	-3.8	0.2	-8.9	nt	4.2	7.9	nt
C(=NN1CCCCCC1)c1ccc2ccccc2n1	nt	91.0*	-84.1*	97.6*	1.7	nt	95.7*
c1csc(-c2nnc(-c3ccc(N4CCOCC4)cc3)o2)c1	4.6	-68.2	3.1	nt	-14.3	-39.4	nt
Cc1ccccc1N/C(SCc1ccc(Cl)cc1)=C(/C#N)C(=O)NCc1ccco1	6.2	17.4	3.9	nt	11.6	16.8	nt
Clc1ccccc1-c1cnc2sc(NCc3ccc4c(c3)OCO4)nn12	nt	65.7*	13.8	7.1	9.4	nt	33.5
OC1(c2ccc(Cl)c(Cl)c2)C[n+]2ccccc2N1Cc1ccccc1 (stereo unspecified)	-0.2	94.7*	-4.9	12.9	25.5	47.3	89.6*
O=C1NC(Cc2ccccc2)c2nc3cc(F)ccc3c(=O)n2-c2cc3ccccc3cc21 (stereo unspecified)	nt	21.5	-2.9	14.9	-8.7	nt	nt
CC1=C(CC[C@@H](C)CO)OC2CC3C4CCC5CC(O)CCC5(C)C4CC(=O)C3(C)C12 (stereo partly specified)	nt	64.9*	-16.8	43.9	-6.6	44.9	58.1*
CC(=O)Oc1ccccc1N(C(C)=O)S(=O)(=O)c1ccc(C)cc1	3.3	3.4	5.9	11.2	11.0	31.2	nt
O=C(Nc1nc2ccccc2[nH]1)c1cccc(Br)c1	12.4	-239.1	3.5	-112.7	-11.7	-109.9	nt
